Out of some 330,000 compounds screened, about 4,400 (1.3%) were called active. What follows is part of a selection rich in actives, with near analogues and random picks from the rest. A number with no mark means an inactive call.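 Rule for the calls: active = growth inhibition of the mutant yeast at or above 50%; inactive = the rest.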

A short description of this test: growth inhibition of tim23-1 ts yeast – luminescence, uHTS, primary screen (AID 463212).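 Note: temperature-sensitive mutant grown at 25 °C; plate controls were DMSO-treated mutant yeast for no effect and medium wells lacking yeast for full effect.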 As to conditions: S. cerevisiae tim23-1 growth, BacTiter-Glo luminescence, 24 h; at 20 µM; stronger effect = higher value.
With `COc1ccc(CN2CCCCC2C)cc1OC` (stereo unspecified), the inhibition was 10.1%.

Consider `CN(C)/C=C(/C(=O)c1ccccc1Cl)S(C)(=O)=O`, for which the inhibition is 8.01%.

For the compound `CCN(CC)c1ccc(NC(=O)C2CCC(CNc3c(N4CCCC4)c(=O)c3=O)CC2)c(C)c1` (stereo unspecified), the inhibition was 2.65%.

With `COC1=C(N2CCOCC2)C(=O)c2ccccc2C1=O`, the inhibition is 2.06%.

For the compound `COc1ccc(N(CC(=O)Nc2ccc(C)cc2C)S(=O)(=O)c2ccccc2[N+](=O)[O-])c(OC)c1`, the inhibition is 19.7%.

As to `Cc1ccccc1Nc1nc(-c2cccnc2)cs1`, the inhibition was 33.4%.

On to `O=C(CNC(=O)OCc1ccccc1)Oc1cc2oc(=O)cc(-c3ccccc3)c2cc1Cl`, for which the inhibition is 54.3% (active).

Turning to `CCN(CC)S(=O)(=O)c1ccc(CNC(=O)CN2C(=O)NC3(CCc4ccccc43)C2=O)cc1` (stereo unspecified), the inhibition was 9.27%.

Regarding `COc1cc(C2CC(=O)Oc3cc(OC)c(OC)c(OC)c32)cc(OC)c1OC` (stereo unspecified), the inhibition is 27.3%.

Take `O=C(CN1CCOCC1)N/N=C/c1ccc(-c2ccc(Br)cc2)o1`: the inhibition was 1.87%.

With `CCOc1cc2[nH]c(=S)n(CCN3CCCCC3C)c(=O)c2cc1OCC` (stereo unspecified), the inhibition was 14.8%.

Regarding `Cc1cccc(/C=N/NC(=O)CNc2cccc3ccccc23)n1`, the inhibition is 17.8%.

`O=C(CN1C(=O)C2C3C=CC(C3)C2C1=O)NCC1COc2ccccc2O1` (stereo unspecified): the inhibition is 18.2%.

Regarding `COc1ccc(C(=O)CCC(=O)Nc2ccc(Cl)cc2)cc1`, the inhibition is 12.1%.

Consider `CCc1ccccc1NC(=O)CN(c1ccc(OC)cc1OC)S(=O)(=O)c1ccccc1[N+](=O)[O-]`, for which the inhibition was 50.4% (active).

In the case of `COc1cc([N+](=O)[O-])ccc1NC(=O)COC(=O)CCOc1ccc(C)cc1`, the inhibition is 73.7% (active).

Consider `Oc1c(CN2CCCC2)cc(COCc2ccccc2)c2cccnc12`, for which the inhibition is 12.2%.

Take `CC(=O)c1ccc(S(=O)(=O)NCCC(=O)N2CCN(c3ccccn3)CC2)cc1`: the inhibition was 12.9%.

Consider `CC(C)NC(=O)NNc1c(Cl)cncc1Cl`, for which the inhibition was 2.69%.

On to `Cc1ccoc1C(=O)Nc1cccc(Oc2ccccc2)c1`, for which the inhibition is 77.9% (active).

For `COc1ccc(S(=O)(=O)N2CCOCC2)cc1NC(=O)Cc1c(F)cccc1Cl`, the inhibition was 5.42%.

With `CCOCCOCCC(C(=O)O)P(=O)(c1ccccc1)c1ccccc1` (stereo unspecified), the inhibition is 20.6%.

As to `CCCc1nc2c(c(=O)c3ccccc3n2C)c(=O)n1C1CCCCCC1`, the inhibition was 59.8% (active).

With `CN(Cc1ccccc1)C(=O)COC(=O)c1ccccc1Nc1ccccc1`, the inhibition was 42%.

With `COc1ccc(-c2n[nH]c(C)c2-c2ccccc2OC)c(O)c1`, the inhibition is 38.9%.

Consider `COc1cc(OC)cc(-c2cc3nc(C4CCN(C(=O)OC(C)(C)C)CC4)cc(=O)n3[nH]2)c1`, for which the inhibition is 7.61%.

A word on the inhibition: it is the relative decrease from the control value, in per cent.
